Experiment [1] has as its target T1, Ephrin type-B receptor 1 (Homo sapiens) (UniProt P54762).
T1 sequence (whole entry): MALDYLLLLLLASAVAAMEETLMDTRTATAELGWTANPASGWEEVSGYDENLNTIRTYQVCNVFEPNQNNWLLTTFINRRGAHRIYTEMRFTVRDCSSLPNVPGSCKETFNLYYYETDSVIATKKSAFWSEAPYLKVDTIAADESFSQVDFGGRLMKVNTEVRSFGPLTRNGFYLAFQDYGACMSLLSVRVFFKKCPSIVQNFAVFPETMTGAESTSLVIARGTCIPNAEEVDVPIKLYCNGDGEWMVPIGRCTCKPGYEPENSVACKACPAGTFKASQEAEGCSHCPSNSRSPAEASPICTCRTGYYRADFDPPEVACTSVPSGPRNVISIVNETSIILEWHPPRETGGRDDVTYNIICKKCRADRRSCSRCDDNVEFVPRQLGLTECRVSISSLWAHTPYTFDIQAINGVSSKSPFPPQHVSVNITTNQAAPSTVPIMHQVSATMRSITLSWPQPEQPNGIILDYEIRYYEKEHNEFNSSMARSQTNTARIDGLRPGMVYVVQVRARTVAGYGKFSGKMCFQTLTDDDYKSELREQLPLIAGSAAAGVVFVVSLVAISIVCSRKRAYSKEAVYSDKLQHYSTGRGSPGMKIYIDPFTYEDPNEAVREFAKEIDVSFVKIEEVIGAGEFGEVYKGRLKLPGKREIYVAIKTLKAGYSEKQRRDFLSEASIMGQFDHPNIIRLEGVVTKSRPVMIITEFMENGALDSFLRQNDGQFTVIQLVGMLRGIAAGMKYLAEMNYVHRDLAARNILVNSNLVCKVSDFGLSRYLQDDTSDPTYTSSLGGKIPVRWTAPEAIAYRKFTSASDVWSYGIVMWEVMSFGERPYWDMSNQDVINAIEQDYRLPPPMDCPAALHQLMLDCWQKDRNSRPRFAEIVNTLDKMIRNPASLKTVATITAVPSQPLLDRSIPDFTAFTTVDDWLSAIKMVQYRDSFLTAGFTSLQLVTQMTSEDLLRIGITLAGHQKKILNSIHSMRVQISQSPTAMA
Particulars: at 10 µM; call rule not given here.

The target of experiment [2] is T2, Ephrin type-B receptor 2 (Homo sapiens) (UniProt P29323).
T2 sequence (whole entry): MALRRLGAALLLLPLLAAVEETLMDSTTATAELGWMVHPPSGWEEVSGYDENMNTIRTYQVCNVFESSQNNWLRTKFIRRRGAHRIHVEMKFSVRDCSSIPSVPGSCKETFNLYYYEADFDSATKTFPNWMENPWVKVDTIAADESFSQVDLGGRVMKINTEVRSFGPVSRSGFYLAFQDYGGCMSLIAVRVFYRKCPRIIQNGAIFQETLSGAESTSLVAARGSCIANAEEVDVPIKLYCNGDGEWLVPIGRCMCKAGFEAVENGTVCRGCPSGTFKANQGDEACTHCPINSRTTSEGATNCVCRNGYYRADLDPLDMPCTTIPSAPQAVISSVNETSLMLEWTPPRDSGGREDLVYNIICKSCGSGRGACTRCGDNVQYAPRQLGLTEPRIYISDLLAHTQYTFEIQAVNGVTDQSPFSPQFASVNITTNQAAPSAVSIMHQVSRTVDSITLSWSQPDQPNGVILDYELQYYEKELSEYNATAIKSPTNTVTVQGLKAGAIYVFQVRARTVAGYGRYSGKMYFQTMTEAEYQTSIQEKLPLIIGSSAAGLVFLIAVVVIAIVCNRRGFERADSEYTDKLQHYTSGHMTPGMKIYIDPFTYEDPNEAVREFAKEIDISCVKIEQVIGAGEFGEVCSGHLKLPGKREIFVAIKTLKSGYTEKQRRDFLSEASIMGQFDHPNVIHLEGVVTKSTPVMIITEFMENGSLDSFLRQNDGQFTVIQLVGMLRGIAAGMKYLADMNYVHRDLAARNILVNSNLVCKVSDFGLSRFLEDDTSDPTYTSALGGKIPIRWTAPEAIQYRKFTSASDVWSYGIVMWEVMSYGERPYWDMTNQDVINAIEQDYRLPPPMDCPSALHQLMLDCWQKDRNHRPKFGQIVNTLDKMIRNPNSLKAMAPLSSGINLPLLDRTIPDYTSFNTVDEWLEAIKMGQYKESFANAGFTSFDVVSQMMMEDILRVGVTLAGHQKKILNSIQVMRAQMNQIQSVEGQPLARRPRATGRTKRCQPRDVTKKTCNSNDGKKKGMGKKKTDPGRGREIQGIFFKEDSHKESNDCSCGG
Particulars: at 1 µM.

Experiment [3] deals with T2, Ephrin type-B receptor 2 (Homo sapiens). Particulars: at 10 µM.
The target of experiment [4] is T3, Ephrin type-B receptor 3 (Homo sapiens) (UniProt P54753).
T3 sequence (whole entry): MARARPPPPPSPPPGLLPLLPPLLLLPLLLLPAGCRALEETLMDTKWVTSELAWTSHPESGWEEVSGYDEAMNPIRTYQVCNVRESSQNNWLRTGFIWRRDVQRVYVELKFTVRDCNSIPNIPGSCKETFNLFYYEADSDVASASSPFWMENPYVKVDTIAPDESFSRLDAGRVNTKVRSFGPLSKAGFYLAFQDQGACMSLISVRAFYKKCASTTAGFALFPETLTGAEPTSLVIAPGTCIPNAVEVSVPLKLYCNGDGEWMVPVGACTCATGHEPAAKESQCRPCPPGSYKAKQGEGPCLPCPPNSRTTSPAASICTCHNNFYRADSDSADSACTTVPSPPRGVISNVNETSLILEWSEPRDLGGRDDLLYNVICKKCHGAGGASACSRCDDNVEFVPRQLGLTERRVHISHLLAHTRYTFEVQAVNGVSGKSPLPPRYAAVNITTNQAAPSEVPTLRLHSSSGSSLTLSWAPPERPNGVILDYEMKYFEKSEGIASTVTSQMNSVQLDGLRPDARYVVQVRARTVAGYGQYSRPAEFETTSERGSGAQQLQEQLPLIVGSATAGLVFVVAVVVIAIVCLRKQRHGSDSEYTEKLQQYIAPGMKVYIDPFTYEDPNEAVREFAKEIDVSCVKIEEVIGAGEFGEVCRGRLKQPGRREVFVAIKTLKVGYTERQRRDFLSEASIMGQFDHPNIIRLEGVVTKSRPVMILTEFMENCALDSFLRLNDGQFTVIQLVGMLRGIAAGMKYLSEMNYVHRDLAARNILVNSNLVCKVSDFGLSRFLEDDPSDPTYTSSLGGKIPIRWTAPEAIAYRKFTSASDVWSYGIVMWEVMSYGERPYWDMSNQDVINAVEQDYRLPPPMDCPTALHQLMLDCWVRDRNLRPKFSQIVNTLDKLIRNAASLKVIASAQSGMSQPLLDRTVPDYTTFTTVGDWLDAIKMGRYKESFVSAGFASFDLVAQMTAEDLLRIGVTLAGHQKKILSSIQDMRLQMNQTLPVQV
The settings on record: at 1 µM.

The target in experiment [5] is T3, Ephrin type-B receptor 3 (Homo sapiens). The settings on record: at 10 µM.
Experiment [6] has as its target T4, Ephrin type-B receptor 4 (Homo sapiens) (UniProt P54760).
T4 sequence (whole entry): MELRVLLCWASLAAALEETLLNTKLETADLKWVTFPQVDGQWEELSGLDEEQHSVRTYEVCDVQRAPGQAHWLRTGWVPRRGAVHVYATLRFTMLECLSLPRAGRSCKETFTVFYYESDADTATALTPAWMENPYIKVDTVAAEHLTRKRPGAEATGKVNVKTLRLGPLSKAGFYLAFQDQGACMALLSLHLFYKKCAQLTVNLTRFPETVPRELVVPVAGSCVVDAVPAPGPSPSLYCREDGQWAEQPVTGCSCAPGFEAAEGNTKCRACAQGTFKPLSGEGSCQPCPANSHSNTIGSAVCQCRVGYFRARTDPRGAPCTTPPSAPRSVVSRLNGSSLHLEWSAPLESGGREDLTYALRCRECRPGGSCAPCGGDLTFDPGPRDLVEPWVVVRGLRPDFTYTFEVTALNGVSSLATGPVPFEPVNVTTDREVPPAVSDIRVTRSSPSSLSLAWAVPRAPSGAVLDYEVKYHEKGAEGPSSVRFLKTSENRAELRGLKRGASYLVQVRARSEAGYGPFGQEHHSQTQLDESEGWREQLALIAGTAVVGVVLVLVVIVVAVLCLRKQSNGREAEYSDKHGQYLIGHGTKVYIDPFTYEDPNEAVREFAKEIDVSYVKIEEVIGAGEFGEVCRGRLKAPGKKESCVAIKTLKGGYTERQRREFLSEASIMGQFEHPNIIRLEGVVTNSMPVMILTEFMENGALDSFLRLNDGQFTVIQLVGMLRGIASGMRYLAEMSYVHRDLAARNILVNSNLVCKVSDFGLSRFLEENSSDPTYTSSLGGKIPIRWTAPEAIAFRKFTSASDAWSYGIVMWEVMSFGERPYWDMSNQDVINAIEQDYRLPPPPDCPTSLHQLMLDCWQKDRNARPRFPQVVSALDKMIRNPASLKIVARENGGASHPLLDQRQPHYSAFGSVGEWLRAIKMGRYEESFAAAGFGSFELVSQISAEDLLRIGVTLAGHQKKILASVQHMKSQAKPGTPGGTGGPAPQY
The settings on record: at 1 µM.

In experiment [7] the target is Receptor tyrosine-protein kinase erbB-4 (Homo sapiens) (UniProt Q15303). Particulars: at 1 µM.
Receptor tyrosine-protein kinase erbB-4 (Homo sapiens), sequence (Q15303 whole entry): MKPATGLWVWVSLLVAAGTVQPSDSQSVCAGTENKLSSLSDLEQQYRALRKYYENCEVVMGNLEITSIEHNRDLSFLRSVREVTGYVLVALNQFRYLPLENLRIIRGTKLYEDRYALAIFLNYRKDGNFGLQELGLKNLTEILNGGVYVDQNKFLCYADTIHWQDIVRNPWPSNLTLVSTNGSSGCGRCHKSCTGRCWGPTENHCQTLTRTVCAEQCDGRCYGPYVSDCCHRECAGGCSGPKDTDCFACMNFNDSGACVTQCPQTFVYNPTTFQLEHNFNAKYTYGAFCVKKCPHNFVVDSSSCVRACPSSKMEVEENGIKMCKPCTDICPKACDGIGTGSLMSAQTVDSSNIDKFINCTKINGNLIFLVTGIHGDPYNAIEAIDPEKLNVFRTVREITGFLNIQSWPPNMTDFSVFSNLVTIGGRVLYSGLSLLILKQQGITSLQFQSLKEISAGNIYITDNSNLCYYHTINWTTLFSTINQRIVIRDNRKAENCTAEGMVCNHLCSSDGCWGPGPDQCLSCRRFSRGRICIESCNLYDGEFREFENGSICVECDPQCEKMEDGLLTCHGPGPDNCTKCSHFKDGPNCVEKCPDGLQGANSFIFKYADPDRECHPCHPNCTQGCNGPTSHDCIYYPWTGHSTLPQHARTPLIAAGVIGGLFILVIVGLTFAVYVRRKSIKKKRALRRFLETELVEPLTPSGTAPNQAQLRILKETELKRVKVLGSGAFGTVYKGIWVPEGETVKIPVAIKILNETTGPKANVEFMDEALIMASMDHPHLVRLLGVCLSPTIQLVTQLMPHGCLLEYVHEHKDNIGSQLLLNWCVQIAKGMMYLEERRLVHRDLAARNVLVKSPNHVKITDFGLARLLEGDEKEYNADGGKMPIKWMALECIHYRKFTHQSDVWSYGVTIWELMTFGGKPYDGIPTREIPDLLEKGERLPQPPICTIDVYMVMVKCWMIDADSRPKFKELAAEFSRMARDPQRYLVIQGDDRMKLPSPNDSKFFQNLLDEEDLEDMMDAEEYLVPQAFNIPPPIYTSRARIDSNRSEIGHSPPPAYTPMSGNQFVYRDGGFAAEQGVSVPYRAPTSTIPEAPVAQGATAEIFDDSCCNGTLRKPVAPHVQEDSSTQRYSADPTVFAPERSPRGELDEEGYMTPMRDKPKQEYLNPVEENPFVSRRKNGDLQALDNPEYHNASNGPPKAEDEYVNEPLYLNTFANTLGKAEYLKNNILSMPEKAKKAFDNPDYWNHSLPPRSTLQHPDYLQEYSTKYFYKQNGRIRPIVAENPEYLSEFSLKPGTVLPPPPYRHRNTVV
For experiment [8] the target is unchanged. The settings on record: at 10 µM.
Experiment [9] concerns the target Focal adhesion kinase 1 (Homo sapiens) (UniProt Q05397). Particulars: at 1 µM.
Experiment [10] shares this target. The settings on record: at 10 µM.
Experiment [11] deals with Fibroblast growth factor receptor 2 (Homo sapiens) (UniProt P21802). Particulars: at 1 µM.
Fibroblast growth factor receptor 2 (Homo sapiens), sequence (P21802 22-821 limits assumed): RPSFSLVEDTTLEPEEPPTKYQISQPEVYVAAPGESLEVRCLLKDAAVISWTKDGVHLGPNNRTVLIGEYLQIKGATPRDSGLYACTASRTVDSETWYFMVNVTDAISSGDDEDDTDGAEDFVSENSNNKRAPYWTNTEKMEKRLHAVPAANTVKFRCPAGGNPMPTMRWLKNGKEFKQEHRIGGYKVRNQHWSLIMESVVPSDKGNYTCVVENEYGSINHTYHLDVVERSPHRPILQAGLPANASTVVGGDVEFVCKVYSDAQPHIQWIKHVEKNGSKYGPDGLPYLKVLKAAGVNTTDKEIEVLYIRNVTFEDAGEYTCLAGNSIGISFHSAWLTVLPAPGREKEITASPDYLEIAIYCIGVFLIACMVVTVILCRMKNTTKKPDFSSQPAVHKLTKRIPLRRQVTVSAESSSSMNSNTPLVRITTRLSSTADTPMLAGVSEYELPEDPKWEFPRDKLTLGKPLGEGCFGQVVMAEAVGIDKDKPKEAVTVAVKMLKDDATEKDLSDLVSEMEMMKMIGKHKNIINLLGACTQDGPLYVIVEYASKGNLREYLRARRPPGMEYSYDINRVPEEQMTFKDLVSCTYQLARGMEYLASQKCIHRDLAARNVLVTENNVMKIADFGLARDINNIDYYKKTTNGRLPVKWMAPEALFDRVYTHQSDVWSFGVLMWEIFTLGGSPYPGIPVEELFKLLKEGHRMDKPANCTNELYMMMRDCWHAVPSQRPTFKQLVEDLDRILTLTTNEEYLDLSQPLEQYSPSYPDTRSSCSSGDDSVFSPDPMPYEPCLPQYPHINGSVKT
Experiment [12] shares this target. The settings on record: at 10 µM.
The target in experiment [13] is Tyrosine-protein kinase Fer (Homo sapiens) (UniProt P16591). Particulars: at 1 µM.
Tyrosine-protein kinase Fer (Homo sapiens), sequence (P16591 whole entry, looked up): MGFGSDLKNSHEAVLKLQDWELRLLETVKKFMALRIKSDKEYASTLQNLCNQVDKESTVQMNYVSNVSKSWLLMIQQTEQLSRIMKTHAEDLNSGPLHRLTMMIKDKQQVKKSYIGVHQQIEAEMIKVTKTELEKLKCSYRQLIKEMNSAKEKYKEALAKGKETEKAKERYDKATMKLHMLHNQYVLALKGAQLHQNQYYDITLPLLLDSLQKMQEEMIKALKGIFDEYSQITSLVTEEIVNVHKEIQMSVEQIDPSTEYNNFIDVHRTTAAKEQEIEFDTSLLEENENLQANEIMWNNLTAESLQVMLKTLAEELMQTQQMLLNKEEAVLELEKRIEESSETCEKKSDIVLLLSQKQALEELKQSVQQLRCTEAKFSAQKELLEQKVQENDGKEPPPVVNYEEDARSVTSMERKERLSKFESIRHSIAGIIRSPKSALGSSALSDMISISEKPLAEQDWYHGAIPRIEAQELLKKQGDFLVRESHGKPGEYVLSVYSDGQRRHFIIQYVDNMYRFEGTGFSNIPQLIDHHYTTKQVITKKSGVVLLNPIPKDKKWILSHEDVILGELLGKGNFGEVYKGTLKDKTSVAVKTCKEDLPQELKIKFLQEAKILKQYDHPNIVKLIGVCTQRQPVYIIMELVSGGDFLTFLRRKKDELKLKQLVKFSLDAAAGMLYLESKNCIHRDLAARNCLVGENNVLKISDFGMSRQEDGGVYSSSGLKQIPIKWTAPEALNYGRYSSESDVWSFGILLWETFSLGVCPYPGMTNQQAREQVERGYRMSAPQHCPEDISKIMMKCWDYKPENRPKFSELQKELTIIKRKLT
In experiment [14] the target is T4, Ephrin type-B receptor 4 (Homo sapiens). Particulars: at 10 µM.
The target in experiment [15] is Fibroblast growth factor receptor 4 (Homo sapiens) (UniProt P22455). The settings on record: at 1 µM.
Experiment [16] has as its target Fibroblast growth factor receptor 1 (Homo sapiens) (UniProt P11362). Particulars: at 1 µM.
Experiment [17] shares this target. Particulars: at 10 µM.
Experiment [18] concerns the target Fibroblast growth factor receptor 4 (Homo sapiens) (UniProt P22455). Particulars: at 10 µM.
Experiment [19] has as its target Fibroblast growth factor receptor 3 (Homo sapiens) (UniProt P22607). Particulars: at 10 µM.
The target is the same in experiment [20]. Particulars: at 1 µM.

As usually defined, the residual activity is the signal under treatment as a percentage of the control signal.

Each structure is given as a SMILES string.

Focal adhesion kinase 1 (Homo sapiens), sequence (Q05397 2-1052 limits assumed): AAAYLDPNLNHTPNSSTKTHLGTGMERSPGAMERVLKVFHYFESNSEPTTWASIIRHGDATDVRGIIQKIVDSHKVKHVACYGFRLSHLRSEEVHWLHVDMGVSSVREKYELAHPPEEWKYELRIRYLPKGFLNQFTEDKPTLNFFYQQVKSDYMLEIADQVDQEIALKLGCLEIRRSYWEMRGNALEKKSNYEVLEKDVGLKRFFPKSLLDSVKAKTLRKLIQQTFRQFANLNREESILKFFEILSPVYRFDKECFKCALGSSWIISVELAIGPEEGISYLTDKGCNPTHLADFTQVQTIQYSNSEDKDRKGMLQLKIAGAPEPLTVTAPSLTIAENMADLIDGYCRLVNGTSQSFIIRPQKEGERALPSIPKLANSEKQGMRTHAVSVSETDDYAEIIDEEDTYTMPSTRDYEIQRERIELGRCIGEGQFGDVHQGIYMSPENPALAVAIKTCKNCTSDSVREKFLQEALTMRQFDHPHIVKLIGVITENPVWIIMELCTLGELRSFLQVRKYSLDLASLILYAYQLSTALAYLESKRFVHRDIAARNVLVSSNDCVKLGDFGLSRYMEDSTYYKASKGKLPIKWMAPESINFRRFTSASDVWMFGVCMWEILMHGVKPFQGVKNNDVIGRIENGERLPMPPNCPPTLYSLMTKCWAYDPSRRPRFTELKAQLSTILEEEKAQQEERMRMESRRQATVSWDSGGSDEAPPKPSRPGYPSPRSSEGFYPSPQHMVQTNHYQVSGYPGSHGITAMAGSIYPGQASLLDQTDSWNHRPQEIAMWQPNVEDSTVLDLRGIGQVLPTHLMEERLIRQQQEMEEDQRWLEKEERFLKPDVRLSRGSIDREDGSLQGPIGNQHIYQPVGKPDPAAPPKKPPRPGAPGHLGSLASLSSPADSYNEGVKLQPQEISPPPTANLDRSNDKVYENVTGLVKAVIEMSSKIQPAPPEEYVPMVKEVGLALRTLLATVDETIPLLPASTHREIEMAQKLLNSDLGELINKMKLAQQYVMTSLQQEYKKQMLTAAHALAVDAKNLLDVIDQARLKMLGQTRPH
Fibroblast growth factor receptor 3 (Homo sapiens), sequence (P22607 23-806 limits assumed): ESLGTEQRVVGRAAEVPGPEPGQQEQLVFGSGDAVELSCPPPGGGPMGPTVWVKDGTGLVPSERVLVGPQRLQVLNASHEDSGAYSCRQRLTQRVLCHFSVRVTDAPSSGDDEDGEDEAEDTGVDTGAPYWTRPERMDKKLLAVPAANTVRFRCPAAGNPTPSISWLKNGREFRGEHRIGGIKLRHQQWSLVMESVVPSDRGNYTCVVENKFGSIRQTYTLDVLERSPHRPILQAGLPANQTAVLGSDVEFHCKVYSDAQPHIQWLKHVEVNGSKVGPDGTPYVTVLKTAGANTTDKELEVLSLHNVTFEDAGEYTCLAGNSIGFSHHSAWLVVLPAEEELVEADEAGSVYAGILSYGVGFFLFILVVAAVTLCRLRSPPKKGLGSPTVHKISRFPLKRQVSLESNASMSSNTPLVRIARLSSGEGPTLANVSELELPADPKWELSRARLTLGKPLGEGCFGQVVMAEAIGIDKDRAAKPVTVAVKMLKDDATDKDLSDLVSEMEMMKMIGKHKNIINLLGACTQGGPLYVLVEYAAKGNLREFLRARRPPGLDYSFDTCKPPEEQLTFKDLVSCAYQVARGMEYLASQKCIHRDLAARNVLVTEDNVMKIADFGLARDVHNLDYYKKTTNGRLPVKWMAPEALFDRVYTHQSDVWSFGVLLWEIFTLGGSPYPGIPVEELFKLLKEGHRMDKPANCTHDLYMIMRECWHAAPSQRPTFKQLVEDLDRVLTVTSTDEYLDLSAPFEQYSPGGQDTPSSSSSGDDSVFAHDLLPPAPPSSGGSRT

Regarding `O=C(CCCc1ccc(-c2ccccc2F)cc1)Nc1ccc(O)cc1`, the residual activity was 98% in experiment [1]; 107% in experiment [2]; 112% in experiment [3]; 109% (inactive) in experiment [4]; 97% in experiment [5]; 93% in experiment [6]. Further, the residual activity in experiment [7] was 111%; in [8], 127%; in experiment [9] it was 105%; in [10], 112%; in experiment [11] it was 99%; in [12] it was 99%. Further, in experiment [13], the residual activity came to 109%.

In the case of `O=C(Nc1nc2ccccc2n1CCN1CCOCC1)c1cccc([N+](=O)[O-])c1`, the residual activity in experiment [1] is 103%; in [2] it was 113%; in experiment [3], 110%; in experiment [4], 110% (inactive); in experiment [14], 109%; in experiment [9] it was 131%. Moreover, the residual activity in experiment [10] turned out to be 87%; in experiment [15], 114%.

As to `CC(C)(C)n1nc(Cc2cccc3ccccc23)c2c(N)ncnc21`, the residual activity in experiment [1] was 0%; in experiment [2] it was 3%; in [3], -1%; in experiment [4] it was 112% (inactive); in [5] it was 12%; in [6], 3%. Moreover, the residual activity was -3% in experiment [14]; 51% in experiment [7]; 8% in experiment [8]; 122% in experiment [9]; 81% in [10]; 28% in experiment [16]. For the same compound, the residual activity was 2% in experiment [17]; 62% in [11]; 18% in experiment [12]; 115% in [15]; 72% in experiment [18]; 104% in experiment [13].

`CN(C)S(=O)(=O)c1ccc2c(c1)/C(=C/c1cc3c([nH]1)CCCC3)C(=O)N2`: the residual activity is 64% in [1]; 120% (inactive) in [4]; 94% in [5]; 70% in experiment [6]; 69% in [14]; 88% in experiment [7]. The residual activity in experiment [8] worked out at 82%; in [9], 21%; in experiment [10] it was 8%; in [16], 36%; in [17] it was 54%; in experiment [11] it was 51%. Further, the residual activity in experiment [12] stood at 30%; in experiment [19], 90%; in experiment [15] it was 84%; in experiment [18], 87%; in experiment [13] it was 59%.

Take `CCCC(=O)Oc1ccc2[nH]c(C(=O)c3cc4ccccc4[nH]3)cc2c1`: the residual activity is 108% in experiment [1]; 120% in [2]; 131% in experiment [3]; 102% (inactive) in [4]; 92% in [6]; 101% in experiment [14]. The residual activity in [7] turned out to be 81%; in experiment [8], 95%; in [10], 79%; in experiment [11], 97%; in [12], 108%; in [15], 125%. The residual activity in experiment [18] was 86%; in experiment [13] it was 107%.

As for `COc1cc2c(cc1OC)-c1n[nH]c(Nc3cccc(F)c3)c1C2`, the residual activity in experiment [1] was 43%; in [3], 64%; in [6], 77%; in [14], 35%; in experiment [20], 111%; in experiment [19] it was 67%. Moreover, the values for the residual activity in experiment [15], in experiment [18] and in experiment [13] were 117%, 101% and 100%, respectively.

The record behind these values is ChEMBL document CHEMBL2218924, “A broad activity screen in support of a chemogenomic map for kinase signalling research and drug discovery” (Biochem J, 2013).
